Results filed as inconclusive are left out. Active and inactive are the calls of the source.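 How the source made its calls, unless noted: active means GFP signal, as percent of the solvent control, above the screen mean plus 3 SD, about 149; inconclusive means no reading because the compound's own fluorescence upset strain identification; inactive means the rest.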
Assays:
[1] = rapamycin-like changes in RPL19A-GFP expression – cell-based, S. cerevisiae, multiplex flow cytometry, primary screen (AID 1862; in the data active means percent of DMSO control GFP below about 86%;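 further: lower values mimic rapamycin by blocking the RPL19A rise seen in DMSO cells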); settings: S. cerevisiae RPL19A-GFP strain, flow cytometry fluorescence, 3 h; at 10 µM; stronger effect = lower value
[2] = TOR pathway GLN3 branch reporter MEP2-GFP changes – S. cerevisiae, multiplex flow cytometry, primary screen (AID 1867;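 active means GFP response, as percent of the DMSO control, above the screen-wide mean plus 3 SD, about 139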;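 further: median GFP channel fluorescence of barcode-gated MEP2-GFP cells measured by flow cytometry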); settings: S. cerevisiae MEP2-GFP strain, 3 h, at 10 µM, stronger effect = higher value, 100% means same as DMSO wells
[3] = TOR pathway RTG branch CIT2 reporter changes – S. cerevisiae, GFP fusion, multiplex flow cytometry, primary screen (AID 1870;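 active means percent response above a set limit, the screen-wide mean plus 3 SD, cut at about 130% in these data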;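 further: barcoded CIT2-GFP strain pooled with four other GFP strains with rapamycin as positive control; median GFP fluorescence per well over plate mean of DMSO wells so 100% = DMSO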); settings: S. cerevisiae CIT2-GFP expression, 3 h, at 10 µM, stronger effect = higher value
[4] = TOR pathway LAP4-GFP level changes – S. cerevisiae, multiplex flow cytometry, primary screen (AID 1873); settings: S. cerevisiae LAP4-GFP expression, 3 h, at 10 µM, stronger effect = higher value
[5] = yeast AGP1-GFP level changes, GLN3 branch – cell-based, multiplex flow cytometry, S. cerevisiae, primary screen (AID 1887;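 active means GFP signal above the screen-wide mean plus 3 SD, that is over about 124.5% of the solvent control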;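 further: AGP1-GFP fusion strain of S. cerevisiae within a five-strain barcoded multiplex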); settings: 3 h, at 10 µM, stronger effect = higher value
[6] = reduced mouse 2C T cell binding to pMHC/ICAM-1 vesicles – MLPCN validation set, flow cytometry, LFA-1/ICAM-1 modulator project, pilot screen (AID 2523;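 active means response below a set limit, under 55% cells CD8-positive and vesicle-bound, and CD8 cells' 90th-percentile brightness under 279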;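 on vesicle binding response: mean PE anti-B7-1 fluorescence of CD8+ cells relative to row control; 100% = QL9-loaded vesicles with DMSO vehicle in the same plate row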); settings: 2C mouse CD8+ T cells, at 7 µM, stronger effect = lower value; double positive events: measured here: CD8+/vesicle+ event percentage
[7] = molecular target: Integrin beta-1 (Homo sapiens) + Integrin alpha-4 (Homo sapiens) (UniProt P13612+P05556); assay: alpha4beta1 integrin LIBS antibody binding reduction – U937 cells, HUTS-21 mAb, flow cytometry, validation set, VLA-4 allosteric modulator project, pilot screen (AID 2674;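 active means inhibition above 50%, about 3 SD of the validation set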;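 further: antibody binding induced by the VLA-4 ligand LDV present at three times its Kd; 0% = LDV ligand with antibody and no compound and 100% = antibody without LDV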); settings: HUTS-21 LIBS mAb binding, at 6.7 µM, stronger effect = higher value, binding induced by LDV ligand
[8] = calorie-restriction mimetic ROS inhibitors, yeast – validation compound set, pilot screen (AID 2706;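 active means superoxide response below 65% of plate, a cut near 3 SD across the whole screen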;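 further: yeast exposed to compound for one week at 30 degrees C before staining; 100% = mean of all compound wells on the same plate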); settings: S. cerevisiae aging, superoxide DHE fluorescence; at 10 µM; stronger effect = lower value
[9] = molecular target: Beta-adrenergic receptor kinase 1 (Homo sapiens) (UniProt P25098); assay: GRK2 binders displacing RNA aptamer, biochemical, validation, human GRK2, bead flow cytometry (AID 488806;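 active means aptamer binding inhibition above 30%, about 3 SD of noise from non-fluorescent compounds; inactive means inhibition at or below 30%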); settings: bead-bound GRK2, FAM-aptamer displacement, at 10 µM, stronger effect = higher value
[10] = molecular target: Beta-2 adrenergic receptor (Homo sapiens) (UniProt P07550); assay: agonist-induced loss of surface beta2AR – cell-based, FAP fluorogen, flow cytometry, validation set, pilot screen (AID 504459;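 active means percent response above 42, roughly 3 SD of non-fluorescent test compounds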;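 further: agonist-driven loss of surface beta2AR via internalization measured by FAP dye flow cytometry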); settings: Am2.2-beta2AR cells, at 10 µM, stronger effect = higher value
[11] = molecular target: AP-2 complex subunit beta (Homo sapiens) (UniProt P63010); assay: beta-arrestin/AP2 interaction blockers – biochemical, validation set, GST-AP2 beads, flow cytometry, pilot screen (AID 504541;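 active means inhibition above 54%, about 3 SD of non-fluorescent compounds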;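 further: AP2 carries R879A mutation and is captured from E. coli lysate; bead-bound FITC arrestin peptide fluorescence measuring arrestin peptide binding to AP2; 0% = DMSO wells and 100% = excess unlabeled arrestin peptide control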); settings: FITC arrestin peptide, at 10 µM, stronger effect = higher value, AP2 beta2 appendage fragment, R879A mutant
[12] = cytosolic pH regulators acting via V-ATPase – S. cerevisiae, pHLuorin, HTS validation (AID 504600; in the data active means response above about 15%;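 further: plate controls were DMSO for no effect and reference compound for full effect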); settings: V-ATPase proton transport, at 10 µM, stronger effect = higher value
[13] = test system: anti-desmoglein-3 scFv antibody binding to human DSG3; assay: blockers of pathogenic pemphigus antibody–desmoglein-3 binding – biochemical, validation compound set, bead-based, flow cytometry, pilot screen (AID 588368;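 active means binding below the plate cutoff, the plate median minus 3 SD, with a reading above zero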;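 further: signal is the median channel fluorescence of bead-bound GFP antibody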); settings: Protein G beads, DSG3-Fc, scFv-GFP binding, at 10 µM, stronger effect = lower value
[14] = Nile Red efflux blockade in pump-expressing yeast – validation compound set, multiplex, phenotypic, pilot screen (AID 588506;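 active means efflux inhibition above 0.42, the validation set average plus 4 SD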;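 further: Nile Red retained in cells so higher fluorescence means more efflux inhibition; 0 = negative control wells and 1 = enniatin B 25 µM full block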); settings: S. cerevisiae pump-expressing triplex, Nile Red efflux flow cytometry; at 10 µM; stronger effect = higher value; the pumps come from Candida albicans
[15] = molecular target: ATP-binding cassette sub-family B member 6 (Homo sapiens) (UniProt Q9NP58); assay: blockers of ABCB6-driven porphyrin uptake – K562-ABCB6 cells, flow cytometry, validation set, pilot screen (AID 588550;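 active means inhibition above the screen-wide mean plus 3 SD, about 51%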;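 further: 0% = DMSO wells and 100% = benzethonium chloride 70 µM positive control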); settings: K562-ABCB6 porphyrin accumulation, 1 h, at 10 µM, stronger effect = higher value
[16] = AML differentiation inducers, ER-HoxA9 marrow cells – cell-based, GFP/MAC1 double positive, flow cytometry, validation set, primary screen (AID 588685;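 active means differentiation response of at least 50%, scaled between solvent and reference control, from cells with both markers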;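 further: compound exposure lasts four days before antibody staining and flow analysis; 0% = DMSO wells and 100% = 5 µM fulvestrant positive control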); settings: stronger effect = higher value, normalized: vehicle 0, fulvestrant 100

Sequence of Beta-2 adrenergic receptor (Homo sapiens) (P07550 whole entry, looked up): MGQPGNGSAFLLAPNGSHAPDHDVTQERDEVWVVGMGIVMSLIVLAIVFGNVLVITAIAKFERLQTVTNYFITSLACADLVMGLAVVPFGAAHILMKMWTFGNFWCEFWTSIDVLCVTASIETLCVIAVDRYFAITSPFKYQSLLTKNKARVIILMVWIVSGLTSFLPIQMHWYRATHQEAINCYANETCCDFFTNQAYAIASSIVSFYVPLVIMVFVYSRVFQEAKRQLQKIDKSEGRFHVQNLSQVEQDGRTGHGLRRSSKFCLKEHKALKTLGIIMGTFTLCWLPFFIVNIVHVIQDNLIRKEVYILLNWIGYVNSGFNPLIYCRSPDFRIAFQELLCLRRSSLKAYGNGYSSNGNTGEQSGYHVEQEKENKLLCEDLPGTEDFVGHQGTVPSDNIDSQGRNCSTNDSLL
Sequence of AP-2 complex subunit beta (Homo sapiens) (P63010 whole entry, looked up, the tested form may be a part, one chain of several): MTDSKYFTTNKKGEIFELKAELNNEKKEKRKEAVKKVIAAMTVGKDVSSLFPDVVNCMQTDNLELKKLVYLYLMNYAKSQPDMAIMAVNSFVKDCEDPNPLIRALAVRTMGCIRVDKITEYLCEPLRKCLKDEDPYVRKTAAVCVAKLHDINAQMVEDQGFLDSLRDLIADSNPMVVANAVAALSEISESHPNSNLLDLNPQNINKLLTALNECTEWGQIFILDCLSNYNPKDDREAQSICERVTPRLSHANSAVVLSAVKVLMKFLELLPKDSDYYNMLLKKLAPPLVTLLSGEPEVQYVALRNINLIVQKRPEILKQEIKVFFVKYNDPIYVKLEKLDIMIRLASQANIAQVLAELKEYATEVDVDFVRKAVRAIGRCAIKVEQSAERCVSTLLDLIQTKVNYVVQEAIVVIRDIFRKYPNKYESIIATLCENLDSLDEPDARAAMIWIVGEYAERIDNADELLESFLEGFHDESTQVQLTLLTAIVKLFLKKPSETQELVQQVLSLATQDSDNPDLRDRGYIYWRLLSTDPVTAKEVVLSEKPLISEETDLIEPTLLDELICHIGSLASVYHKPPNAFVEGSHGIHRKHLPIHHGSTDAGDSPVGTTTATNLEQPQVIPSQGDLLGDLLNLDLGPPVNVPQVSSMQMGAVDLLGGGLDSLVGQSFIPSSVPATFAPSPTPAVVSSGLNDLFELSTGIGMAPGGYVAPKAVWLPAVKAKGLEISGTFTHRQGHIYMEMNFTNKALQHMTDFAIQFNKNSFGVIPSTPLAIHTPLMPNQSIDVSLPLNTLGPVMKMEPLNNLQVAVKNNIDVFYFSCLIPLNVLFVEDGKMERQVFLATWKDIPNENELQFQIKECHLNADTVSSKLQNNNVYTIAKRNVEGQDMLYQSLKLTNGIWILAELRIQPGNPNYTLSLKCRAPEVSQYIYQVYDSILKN
Sequence of Integrin beta-1 (Homo sapiens) + Integrin alpha-4 (Homo sapiens) (P05556 whole entry, looked up): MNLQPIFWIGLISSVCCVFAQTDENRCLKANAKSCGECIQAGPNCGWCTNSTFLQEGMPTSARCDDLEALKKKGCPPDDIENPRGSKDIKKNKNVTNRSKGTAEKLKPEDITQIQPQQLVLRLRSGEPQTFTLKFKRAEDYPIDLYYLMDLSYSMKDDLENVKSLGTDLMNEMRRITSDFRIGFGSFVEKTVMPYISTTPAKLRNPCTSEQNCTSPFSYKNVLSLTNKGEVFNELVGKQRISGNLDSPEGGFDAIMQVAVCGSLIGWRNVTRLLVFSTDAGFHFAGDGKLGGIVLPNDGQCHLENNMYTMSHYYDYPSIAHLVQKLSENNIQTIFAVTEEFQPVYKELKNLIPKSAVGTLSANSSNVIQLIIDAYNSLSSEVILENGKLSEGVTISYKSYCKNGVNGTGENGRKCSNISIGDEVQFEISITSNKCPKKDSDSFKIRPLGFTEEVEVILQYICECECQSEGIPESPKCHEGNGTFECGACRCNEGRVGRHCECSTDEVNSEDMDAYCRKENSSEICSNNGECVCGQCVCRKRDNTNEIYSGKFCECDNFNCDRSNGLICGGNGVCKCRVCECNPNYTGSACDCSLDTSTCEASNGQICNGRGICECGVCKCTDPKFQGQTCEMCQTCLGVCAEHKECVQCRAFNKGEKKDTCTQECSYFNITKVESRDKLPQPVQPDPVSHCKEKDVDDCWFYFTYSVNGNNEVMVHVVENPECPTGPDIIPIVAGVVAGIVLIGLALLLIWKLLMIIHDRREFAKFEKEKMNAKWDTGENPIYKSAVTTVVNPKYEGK
Sequence of Integrin beta-1 (Homo sapiens) + Integrin alpha-4 (Homo sapiens) (P13612 whole entry, looked up): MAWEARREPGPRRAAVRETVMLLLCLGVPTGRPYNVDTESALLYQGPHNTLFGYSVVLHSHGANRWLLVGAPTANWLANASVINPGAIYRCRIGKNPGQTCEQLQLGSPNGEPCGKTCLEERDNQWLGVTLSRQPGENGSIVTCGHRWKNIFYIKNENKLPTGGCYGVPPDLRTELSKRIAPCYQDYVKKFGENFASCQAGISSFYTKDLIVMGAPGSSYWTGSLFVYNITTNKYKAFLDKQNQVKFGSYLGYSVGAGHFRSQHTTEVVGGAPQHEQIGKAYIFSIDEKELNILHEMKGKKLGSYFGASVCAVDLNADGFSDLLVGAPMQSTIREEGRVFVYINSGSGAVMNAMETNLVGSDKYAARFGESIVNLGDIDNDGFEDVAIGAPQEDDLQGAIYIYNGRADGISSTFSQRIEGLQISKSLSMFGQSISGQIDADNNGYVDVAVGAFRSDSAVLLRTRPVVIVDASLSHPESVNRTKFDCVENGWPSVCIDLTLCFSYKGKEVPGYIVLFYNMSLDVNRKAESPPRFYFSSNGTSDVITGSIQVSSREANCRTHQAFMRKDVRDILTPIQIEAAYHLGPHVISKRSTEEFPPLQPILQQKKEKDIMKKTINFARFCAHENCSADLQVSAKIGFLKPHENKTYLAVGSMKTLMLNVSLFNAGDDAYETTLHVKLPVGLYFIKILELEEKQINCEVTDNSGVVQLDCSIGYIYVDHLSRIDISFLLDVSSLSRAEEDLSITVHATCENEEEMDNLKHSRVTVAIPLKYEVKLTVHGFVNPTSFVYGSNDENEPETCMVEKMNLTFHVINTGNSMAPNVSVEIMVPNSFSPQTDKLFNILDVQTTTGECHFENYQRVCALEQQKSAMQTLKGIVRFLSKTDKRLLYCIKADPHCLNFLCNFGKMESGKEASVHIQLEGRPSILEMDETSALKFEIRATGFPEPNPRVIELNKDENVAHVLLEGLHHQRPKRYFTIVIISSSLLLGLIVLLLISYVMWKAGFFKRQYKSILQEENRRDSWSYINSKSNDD
Sequence of Beta-adrenergic receptor kinase 1 (Homo sapiens) (P25098 whole entry, looked up): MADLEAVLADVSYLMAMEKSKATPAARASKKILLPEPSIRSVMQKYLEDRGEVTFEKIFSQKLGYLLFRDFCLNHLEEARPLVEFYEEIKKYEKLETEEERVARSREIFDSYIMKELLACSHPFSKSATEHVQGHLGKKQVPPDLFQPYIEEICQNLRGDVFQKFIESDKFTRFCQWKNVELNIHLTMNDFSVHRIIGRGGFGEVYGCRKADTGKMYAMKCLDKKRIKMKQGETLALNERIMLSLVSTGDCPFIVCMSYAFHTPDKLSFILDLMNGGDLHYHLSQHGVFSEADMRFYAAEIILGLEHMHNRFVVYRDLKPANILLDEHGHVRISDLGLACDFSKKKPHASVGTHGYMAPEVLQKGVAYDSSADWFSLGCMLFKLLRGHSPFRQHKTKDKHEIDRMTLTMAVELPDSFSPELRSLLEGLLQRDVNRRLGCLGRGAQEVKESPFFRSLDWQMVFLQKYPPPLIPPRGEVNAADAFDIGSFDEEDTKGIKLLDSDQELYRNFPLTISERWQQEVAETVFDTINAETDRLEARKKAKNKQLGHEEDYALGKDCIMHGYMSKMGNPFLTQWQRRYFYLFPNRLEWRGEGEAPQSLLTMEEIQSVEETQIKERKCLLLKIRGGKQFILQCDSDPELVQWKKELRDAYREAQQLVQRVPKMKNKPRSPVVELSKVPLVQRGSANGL
Sequence of ATP-binding cassette sub-family B member 6 (Homo sapiens) (Q9NP58 whole entry, looked up): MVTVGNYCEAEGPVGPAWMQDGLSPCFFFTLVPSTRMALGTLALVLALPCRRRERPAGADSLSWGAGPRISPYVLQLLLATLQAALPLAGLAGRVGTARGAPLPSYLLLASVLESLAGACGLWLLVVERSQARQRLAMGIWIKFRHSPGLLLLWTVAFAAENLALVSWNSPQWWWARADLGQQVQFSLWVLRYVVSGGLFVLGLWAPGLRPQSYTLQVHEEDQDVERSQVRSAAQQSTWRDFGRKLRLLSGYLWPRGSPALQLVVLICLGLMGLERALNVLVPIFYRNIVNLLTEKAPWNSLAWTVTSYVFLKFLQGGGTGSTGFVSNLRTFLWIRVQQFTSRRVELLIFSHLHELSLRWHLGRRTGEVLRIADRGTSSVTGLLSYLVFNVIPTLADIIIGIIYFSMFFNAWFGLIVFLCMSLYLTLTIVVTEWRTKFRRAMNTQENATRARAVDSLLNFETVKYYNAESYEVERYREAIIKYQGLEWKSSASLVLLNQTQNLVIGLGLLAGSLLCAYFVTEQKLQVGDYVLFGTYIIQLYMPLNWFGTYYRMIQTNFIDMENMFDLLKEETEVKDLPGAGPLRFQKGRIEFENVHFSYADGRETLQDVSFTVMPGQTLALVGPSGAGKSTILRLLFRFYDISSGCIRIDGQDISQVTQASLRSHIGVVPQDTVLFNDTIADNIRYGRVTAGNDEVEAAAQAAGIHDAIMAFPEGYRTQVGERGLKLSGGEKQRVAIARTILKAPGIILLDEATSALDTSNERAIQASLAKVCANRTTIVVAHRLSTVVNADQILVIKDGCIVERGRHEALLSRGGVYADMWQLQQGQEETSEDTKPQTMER

| Structure (SMILES) | percent of DMSO control GFP [1] | GFP response vs DMSO [2] | percent response of DMSO control [3] | GFP response vs DMSO [4] | GFP response, % of DMSO [5] | double positive events [6] [%] | vesicle binding response [6] | inhibition [7] | superoxide response (% of plate) [8] | aptamer binding inhibition [9] | response [10] | inhibition [11] | response [12] | binding (% of control) [13] | efflux inhibition (fraction of control) [14] | inhibition [15] | differentiation response [16] |
| --- | --- | --- | --- | --- | --- | --- | --- | --- | --- | --- | --- | --- | --- | --- | --- | --- | --- |
| O=C(CCSc1ccccc1)N1CCCC1 | 109% (inactive) | 109% (inactive) | 104% (inactive) | 104% (inactive) | 112% (inactive) | 67.6 | 193% (inactive) | 3.98% (inactive) | 109% (inactive) | 5% (inactive) | -4.18% (inactive) | 33.8% (inactive) | -0.71% (inactive) | 91.3% (inactive) | -0.15 (inactive) | 5% (inactive) | -0.36% (inactive) |
| COC1CCN(Cc2cn(Cc3ccccc3)nc2-c2cc3ccccc3o2)CC1 | 105% (inactive) | 93% (inactive) | 102% (inactive) | 89.4% (inactive) | 98.9% (inactive) | 61.8 | 243% (inactive) | 22.4% (inactive) | 104% (inactive) | 0% (inactive) | 8.96% (inactive) | 9.94% (inactive) | -0.82% (inactive) | 105% (inactive) | -0.14 (inactive) | 12% (inactive) | -9.53% (inactive) |
| CC(=O)Oc1c2occc2cc2ccc(=O)oc12 | 98.4% (inactive) | 103% (inactive) | 87.2% (inactive) | 114% (inactive) | 98.9% (inactive) | 57.9 | 140% (inactive) | -11.3% (inactive) | 101% (inactive) | 3% (inactive) | 9.55% (inactive) | 7.26% (inactive) | -2.03% (inactive) | 101% (inactive) | 0.51 (active) | 8% (inactive) | 10.4% (inactive) |
| CC(=O)[C@H]1[C@H](C#N)C[C@H]2[C@@H]3CC=C4C[C@@H](O)CC[C@]4(C)[C@H]3CC[C@@]21C | 92% (inactive) | 125% (inactive) | 104% (inactive) | 85.8% (inactive) | 88% (inactive) | 62.5 | 112% (inactive) | 19.1% (inactive) | 104% (inactive) | 11% (inactive) | 2.41% (inactive) | -10% (inactive) | 0% (inactive) | 103% (inactive) | -0.28 (inactive) | 6% (inactive) | -3.28% (inactive) |
| COC(=O)c1ccc(NC(=O)c2ccccc2SC)cc1 | 97.8% (inactive) | 104% (inactive) | 102% (inactive) | 106% (inactive) | 91.8% (inactive) | 58.4 | 132% (inactive) | 1.62% (inactive) | 109% (inactive) | 2% (inactive) | 1.63% (inactive) | 18.8% (inactive) | -1.67% (inactive) | 99% (inactive) | -0.26 (inactive) | 1% (inactive) | 5.13% (inactive) |
